The target of test [1] is Sphingosine kinase 1 (Homo sapiens) (UniProt Q9NYA1). The conditions noted are these: at 1 µM.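 Also: mean SPHK1 inhibition value reported from the GSK PKIS kinase panel screen.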
In test [2] the target is T1, Sphingosine kinase 2 (Homo sapiens) (UniProt Q9NRA0).
T1 sequence (whole entry): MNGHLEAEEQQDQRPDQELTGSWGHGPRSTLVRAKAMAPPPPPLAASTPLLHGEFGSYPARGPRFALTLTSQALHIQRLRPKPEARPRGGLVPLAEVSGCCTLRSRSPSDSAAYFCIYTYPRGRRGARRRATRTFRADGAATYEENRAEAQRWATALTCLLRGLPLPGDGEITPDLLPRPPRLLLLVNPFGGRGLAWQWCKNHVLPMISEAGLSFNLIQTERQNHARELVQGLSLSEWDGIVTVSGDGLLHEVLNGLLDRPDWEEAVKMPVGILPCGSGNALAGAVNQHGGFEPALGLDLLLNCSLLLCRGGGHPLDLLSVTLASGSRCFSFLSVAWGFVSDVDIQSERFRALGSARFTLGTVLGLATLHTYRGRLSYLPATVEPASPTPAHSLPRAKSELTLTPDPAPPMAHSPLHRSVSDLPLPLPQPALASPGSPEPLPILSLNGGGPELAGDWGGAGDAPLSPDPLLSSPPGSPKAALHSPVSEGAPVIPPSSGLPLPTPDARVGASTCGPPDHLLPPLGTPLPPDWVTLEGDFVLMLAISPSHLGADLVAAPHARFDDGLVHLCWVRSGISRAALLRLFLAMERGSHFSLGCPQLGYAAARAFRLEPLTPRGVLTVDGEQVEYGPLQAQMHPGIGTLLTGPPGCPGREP
To be noted: at 0.1 µM.

Test [3] addresses T1, Sphingosine kinase 2 (Homo sapiens). The conditions noted are these: at 1 µM.
For test [4], the target named is Casein kinase II subunit alpha (Homo sapiens) (UniProt P68400). The conditions noted are these: at 0.1 µM.
For test [5] the target is unchanged. To be noted: at 1 µM.
The target in test [6] is T2, Inhibitor of nuclear factor kappa-B kinase subunit alpha (Homo sapiens) (UniProt O15111).
T2 sequence (whole entry): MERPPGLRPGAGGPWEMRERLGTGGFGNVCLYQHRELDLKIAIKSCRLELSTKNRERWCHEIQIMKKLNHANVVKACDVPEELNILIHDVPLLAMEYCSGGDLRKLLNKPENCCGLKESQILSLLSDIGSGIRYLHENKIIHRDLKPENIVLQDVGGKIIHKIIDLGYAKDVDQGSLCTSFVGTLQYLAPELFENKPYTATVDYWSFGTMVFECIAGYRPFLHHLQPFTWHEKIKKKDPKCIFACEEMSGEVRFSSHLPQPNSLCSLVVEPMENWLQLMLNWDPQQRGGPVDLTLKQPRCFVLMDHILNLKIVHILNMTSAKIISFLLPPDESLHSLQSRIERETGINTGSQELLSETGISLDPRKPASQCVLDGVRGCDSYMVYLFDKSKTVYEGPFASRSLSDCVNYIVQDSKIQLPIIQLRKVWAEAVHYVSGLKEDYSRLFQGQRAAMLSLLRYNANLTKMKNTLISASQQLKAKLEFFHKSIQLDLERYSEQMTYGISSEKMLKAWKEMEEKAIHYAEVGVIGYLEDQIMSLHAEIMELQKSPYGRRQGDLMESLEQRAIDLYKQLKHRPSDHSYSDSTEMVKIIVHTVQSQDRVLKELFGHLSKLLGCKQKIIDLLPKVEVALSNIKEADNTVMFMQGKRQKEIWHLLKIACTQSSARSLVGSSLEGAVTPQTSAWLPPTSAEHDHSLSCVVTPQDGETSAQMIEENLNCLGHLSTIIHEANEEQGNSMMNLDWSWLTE
The conditions noted are these: at 0.1 µM.

The target in test [7] is T2, Inhibitor of nuclear factor kappa-B kinase subunit alpha (Homo sapiens). To be noted: at 1 µM.
In test [8] the target is T3, Inhibitor of nuclear factor kappa-B kinase subunit beta (Homo sapiens) (UniProt O14920).
T3 sequence (whole entry): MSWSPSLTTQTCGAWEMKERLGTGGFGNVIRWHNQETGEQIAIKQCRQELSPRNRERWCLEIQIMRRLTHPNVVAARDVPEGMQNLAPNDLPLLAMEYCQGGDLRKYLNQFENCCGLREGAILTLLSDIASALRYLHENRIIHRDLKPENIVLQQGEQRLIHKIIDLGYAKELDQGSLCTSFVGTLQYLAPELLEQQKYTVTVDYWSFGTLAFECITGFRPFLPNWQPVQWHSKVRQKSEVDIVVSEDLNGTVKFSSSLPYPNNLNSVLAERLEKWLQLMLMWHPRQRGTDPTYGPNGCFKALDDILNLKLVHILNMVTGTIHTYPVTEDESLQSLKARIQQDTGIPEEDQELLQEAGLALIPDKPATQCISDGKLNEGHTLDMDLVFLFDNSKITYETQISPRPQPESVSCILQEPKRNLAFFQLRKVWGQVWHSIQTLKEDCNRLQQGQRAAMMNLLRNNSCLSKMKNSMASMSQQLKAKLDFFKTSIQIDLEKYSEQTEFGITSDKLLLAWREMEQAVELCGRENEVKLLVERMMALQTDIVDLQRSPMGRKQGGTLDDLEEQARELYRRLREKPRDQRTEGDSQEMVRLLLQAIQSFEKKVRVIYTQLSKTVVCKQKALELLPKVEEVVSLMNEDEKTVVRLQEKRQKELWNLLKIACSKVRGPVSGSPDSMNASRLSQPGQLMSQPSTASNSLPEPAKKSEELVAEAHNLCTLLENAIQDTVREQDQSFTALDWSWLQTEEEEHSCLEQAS
The conditions noted are these: at 0.1 µM.

The target of test [9] is T3, Inhibitor of nuclear factor kappa-B kinase subunit beta (Homo sapiens). To be noted: at 1 µM.
The target in test [10] is T4, Inhibitor of nuclear factor kappa-B kinase subunit epsilon (Homo sapiens) (UniProt Q14164).
T4 sequence (whole entry): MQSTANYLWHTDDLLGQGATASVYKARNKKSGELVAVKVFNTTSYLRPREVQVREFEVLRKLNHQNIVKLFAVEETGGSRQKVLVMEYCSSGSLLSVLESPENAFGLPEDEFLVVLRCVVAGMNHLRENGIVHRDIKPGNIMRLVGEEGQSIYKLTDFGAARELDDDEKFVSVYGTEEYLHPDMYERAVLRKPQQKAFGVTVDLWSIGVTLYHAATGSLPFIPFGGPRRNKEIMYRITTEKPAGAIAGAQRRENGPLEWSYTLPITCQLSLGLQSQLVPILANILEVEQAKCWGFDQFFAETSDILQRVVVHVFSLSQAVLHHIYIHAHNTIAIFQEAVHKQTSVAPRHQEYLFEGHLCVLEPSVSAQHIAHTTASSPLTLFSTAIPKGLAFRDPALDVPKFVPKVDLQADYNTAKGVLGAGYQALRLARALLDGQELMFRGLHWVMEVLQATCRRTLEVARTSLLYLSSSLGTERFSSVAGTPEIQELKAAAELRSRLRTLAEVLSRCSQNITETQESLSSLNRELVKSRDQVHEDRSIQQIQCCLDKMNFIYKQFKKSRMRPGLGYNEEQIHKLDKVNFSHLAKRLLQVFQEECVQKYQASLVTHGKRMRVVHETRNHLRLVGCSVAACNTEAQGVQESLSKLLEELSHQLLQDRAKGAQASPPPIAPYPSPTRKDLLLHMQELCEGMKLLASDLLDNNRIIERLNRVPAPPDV
To be noted: at 0.1 µM.

Test [11] addresses T4, Inhibitor of nuclear factor kappa-B kinase subunit epsilon (Homo sapiens). To be noted: at 1 µM.
Test [12] deals with T5, Serine/threonine-protein kinase Nek1 (Homo sapiens) (UniProt Q96PY6).
T5 sequence (whole entry): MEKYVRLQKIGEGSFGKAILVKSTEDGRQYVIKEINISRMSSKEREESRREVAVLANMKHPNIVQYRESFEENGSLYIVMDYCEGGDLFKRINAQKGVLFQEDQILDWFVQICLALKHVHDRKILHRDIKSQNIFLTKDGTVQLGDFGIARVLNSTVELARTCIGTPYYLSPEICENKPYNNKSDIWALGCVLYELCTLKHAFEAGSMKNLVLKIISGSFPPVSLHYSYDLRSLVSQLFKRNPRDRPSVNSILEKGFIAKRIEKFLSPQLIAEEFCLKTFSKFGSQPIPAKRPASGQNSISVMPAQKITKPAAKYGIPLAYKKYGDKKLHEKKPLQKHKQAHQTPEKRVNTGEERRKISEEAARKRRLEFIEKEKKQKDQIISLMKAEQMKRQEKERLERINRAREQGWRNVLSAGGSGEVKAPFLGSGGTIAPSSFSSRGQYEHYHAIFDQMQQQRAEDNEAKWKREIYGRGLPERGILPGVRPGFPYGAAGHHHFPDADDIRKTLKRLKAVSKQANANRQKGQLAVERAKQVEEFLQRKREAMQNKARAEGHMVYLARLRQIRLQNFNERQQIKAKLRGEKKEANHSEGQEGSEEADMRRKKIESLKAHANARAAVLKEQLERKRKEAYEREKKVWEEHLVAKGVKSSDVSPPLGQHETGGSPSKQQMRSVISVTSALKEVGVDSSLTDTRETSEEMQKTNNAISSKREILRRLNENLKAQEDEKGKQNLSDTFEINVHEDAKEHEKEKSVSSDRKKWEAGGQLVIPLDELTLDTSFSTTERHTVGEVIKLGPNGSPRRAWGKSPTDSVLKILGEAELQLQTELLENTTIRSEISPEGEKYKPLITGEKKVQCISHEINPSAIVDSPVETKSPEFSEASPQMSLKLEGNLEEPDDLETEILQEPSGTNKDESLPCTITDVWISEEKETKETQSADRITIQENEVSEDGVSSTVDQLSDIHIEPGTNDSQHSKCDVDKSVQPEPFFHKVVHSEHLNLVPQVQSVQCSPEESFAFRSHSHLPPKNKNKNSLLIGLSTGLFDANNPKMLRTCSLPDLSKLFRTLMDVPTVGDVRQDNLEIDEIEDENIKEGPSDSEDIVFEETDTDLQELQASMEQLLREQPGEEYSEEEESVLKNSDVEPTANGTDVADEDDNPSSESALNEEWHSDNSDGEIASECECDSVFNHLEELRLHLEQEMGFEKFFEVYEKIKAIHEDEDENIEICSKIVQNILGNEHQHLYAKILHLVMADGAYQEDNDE
The conditions noted are these: at 0.1 µM.

In test [13] the target is T5, Serine/threonine-protein kinase Nek1 (Homo sapiens). To be noted: at 1 µM.
In test [14] the target is T6, Serine/threonine-protein kinase Nek2 (Homo sapiens) (UniProt P51955).
T6 sequence (whole entry): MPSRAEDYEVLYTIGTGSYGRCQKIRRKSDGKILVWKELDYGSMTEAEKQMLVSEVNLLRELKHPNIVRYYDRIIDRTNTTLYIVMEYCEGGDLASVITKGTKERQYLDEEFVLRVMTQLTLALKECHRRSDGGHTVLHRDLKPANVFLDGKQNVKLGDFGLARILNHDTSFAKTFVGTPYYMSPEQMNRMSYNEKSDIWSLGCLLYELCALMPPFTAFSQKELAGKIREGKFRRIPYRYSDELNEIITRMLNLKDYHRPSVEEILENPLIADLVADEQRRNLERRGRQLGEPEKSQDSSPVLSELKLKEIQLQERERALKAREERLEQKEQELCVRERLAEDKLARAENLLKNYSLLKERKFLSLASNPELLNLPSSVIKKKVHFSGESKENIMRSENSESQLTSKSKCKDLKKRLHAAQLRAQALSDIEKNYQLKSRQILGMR
To be noted: at 0.1 µM.

For test [15], the target named is T6, Serine/threonine-protein kinase Nek2 (Homo sapiens). To be noted: at 1 µM.
Test [16] has as its target Serine/threonine-protein kinase Nek6 (Homo sapiens) (UniProt Q9HC98). To be noted: at 0.1 µM.
The target is the same in test [17]. To be noted: at 1 µM.
Test [18] addresses Serine/threonine-protein kinase Nek7 (Homo sapiens) (UniProt Q8TDX7). To be noted: at 0.1 µM.
The target is the same in test [19]. To be noted: at 1 µM.
In test [20] the target is T7, Serine/threonine-protein kinase Nek9 (Homo sapiens) (UniProt Q8TD19).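 Also: reported value is the mean percent inhibition of NEK9.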
T7 sequence (whole entry): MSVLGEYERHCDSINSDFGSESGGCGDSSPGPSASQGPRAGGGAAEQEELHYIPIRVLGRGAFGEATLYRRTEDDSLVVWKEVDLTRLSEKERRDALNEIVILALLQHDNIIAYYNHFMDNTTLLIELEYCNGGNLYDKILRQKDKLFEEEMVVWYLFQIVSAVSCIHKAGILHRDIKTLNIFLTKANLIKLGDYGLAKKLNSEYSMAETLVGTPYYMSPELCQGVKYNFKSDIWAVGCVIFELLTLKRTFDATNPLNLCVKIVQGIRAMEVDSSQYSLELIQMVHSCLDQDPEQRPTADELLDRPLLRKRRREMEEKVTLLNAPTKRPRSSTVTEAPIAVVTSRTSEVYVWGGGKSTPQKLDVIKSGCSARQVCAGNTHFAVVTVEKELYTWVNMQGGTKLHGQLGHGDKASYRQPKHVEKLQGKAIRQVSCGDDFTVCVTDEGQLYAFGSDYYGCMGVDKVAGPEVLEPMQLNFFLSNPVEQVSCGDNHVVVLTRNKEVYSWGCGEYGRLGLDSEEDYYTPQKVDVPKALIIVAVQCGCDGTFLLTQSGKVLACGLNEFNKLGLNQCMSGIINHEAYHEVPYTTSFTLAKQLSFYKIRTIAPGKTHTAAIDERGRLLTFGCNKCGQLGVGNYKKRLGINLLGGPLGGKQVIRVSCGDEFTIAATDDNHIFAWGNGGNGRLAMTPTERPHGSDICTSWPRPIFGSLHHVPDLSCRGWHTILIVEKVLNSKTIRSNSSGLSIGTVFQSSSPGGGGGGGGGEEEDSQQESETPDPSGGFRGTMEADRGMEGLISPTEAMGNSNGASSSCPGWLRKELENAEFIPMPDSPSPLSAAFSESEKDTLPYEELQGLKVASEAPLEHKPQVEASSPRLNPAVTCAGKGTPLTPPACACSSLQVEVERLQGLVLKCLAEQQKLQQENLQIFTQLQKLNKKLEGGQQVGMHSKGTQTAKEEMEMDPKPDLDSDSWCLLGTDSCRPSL
The conditions noted are these: at 0.1 µM.

Here are results for 1 compound from ChEMBL document CHEMBL1961873, “Compounds: GSK PKIS; Assays: Nanosyn kinase panel” (2012).

Serine/threonine-protein kinase Nek7 (Homo sapiens), sequence (Q8TDX7 whole entry, looked up): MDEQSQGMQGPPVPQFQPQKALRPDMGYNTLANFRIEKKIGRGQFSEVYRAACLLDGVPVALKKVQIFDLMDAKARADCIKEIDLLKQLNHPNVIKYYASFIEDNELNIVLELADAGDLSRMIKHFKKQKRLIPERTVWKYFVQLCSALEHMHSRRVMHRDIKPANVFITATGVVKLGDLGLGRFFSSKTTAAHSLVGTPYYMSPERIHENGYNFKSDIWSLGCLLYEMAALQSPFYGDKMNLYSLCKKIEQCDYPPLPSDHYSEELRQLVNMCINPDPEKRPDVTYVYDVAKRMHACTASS
Serine/threonine-protein kinase Nek6 (Homo sapiens), sequence (Q9HC98 whole entry): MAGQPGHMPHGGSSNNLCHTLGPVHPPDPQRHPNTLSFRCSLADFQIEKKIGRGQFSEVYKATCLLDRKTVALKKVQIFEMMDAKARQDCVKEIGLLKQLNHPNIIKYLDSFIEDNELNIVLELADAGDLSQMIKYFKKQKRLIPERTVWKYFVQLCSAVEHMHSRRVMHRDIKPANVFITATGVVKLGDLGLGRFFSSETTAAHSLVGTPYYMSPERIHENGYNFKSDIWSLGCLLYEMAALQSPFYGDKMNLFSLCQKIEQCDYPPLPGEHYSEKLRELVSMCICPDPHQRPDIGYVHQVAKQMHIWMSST
Casein kinase II subunit alpha (Homo sapiens), sequence (P68400 whole entry, looked up): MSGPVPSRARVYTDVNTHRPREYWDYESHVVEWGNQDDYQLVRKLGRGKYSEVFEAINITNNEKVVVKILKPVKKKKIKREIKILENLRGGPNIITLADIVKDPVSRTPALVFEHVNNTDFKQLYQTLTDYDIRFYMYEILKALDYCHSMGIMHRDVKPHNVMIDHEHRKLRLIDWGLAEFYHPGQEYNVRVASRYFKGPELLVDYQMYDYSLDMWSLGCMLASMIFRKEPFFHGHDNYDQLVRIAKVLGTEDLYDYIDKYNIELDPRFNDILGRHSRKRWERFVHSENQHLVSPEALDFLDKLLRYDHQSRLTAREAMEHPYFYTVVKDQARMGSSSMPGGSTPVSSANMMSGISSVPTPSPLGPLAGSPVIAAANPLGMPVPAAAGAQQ
Sphingosine kinase 1 (Homo sapiens), sequence (Q9NYA1 whole entry): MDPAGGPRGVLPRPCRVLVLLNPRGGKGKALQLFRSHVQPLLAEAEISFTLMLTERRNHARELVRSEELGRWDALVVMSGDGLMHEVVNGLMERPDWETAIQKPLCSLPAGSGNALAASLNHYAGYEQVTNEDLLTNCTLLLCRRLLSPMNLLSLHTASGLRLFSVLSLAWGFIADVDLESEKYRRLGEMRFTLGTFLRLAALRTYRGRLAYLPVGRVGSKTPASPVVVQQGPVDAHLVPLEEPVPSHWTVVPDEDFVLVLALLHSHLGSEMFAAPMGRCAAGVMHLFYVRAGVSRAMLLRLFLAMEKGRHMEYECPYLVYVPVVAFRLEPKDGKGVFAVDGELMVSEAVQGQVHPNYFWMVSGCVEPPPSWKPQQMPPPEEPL

By inhibition is commonly meant the change of the read-out against control, counted positive when it falls. Consider `NC(=O)Cc1ccccc1Oc1nccc(-c2c(-c3ccc(F)cc3)ncn2C2CCNCC2)n1`, for which the inhibition in [1] was -2.09%; in [2], 0.16%; in [3], 0.42%; in test [4], 1.72%; in [5], 2.63%; in test [6], 8.64%. Further, the inhibition in test [7] worked out at 0.14%; in test [8] it was 4.37%; in test [9], 3.54%; in [10] it was 2.28%; in [11], 0.67%; in test [12] it was 1.64%. For the same compound, the inhibition in [13] amounted to 4.11%; in [14], 2.13%; in test [15], 4.35%; in [16], 0.28%; in [17] it was 1.26%; in test [18] it was 3.21%. Further, the inhibition stood at 2.73% in test [19] and 10.9% in test [20].
